14 compounds from article PMC5540273 (PLoS ONE, 2017) can be followed below.

Among the test systems are RIOK1; RIOK2; RIOK3; RIPK1; RIPK2; RIPK4; RIPK5; ROCK1; ROCK2; ROS1.
Details in all cases: concentration: 1 μM, replicates: in singlicate; n = 1
Assay [1] deals with RPS6KA4(Kin.Dom.1-N-terminal).
The test system of assay [2] is RPS6KA4(Kin.Dom.2-C-terminal).
Assay [3] deals with RPS6KA5(Kin.Dom.1-N-terminal).
Assay [4] deals with RPS6KA5(Kin.Dom.2-C-terminal).
In assay [5] the test system is T1, RSK1(Kin.Dom.1-N-terminal).
T1 construct: gene RPS6KA1

Assay [6] relates to T2, RSK1(Kin.Dom.2-C-terminal).
T2 construct: gene RPS6KA1

Assay [7] concerns T3, RSK2(Kin.Dom.1-N-terminal).
T3 construct: gene RPS6KA3

Assay [8] has as its system T4, RSK2(Kin.Dom.2-C-terminal).
T4 construct: gene RPS6KA3

Assay [9] deals with T5, RSK3(Kin.Dom.1-N-terminal).
T5 construct: gene RPS6KA2

In assay [10] the test system is T6, RSK3(Kin.Dom.2-C-terminal).
T6 construct: gene RPS6KA2
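Further: KINOMEscan kinase panel screen.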

On to `COC(=O)Nc1nc2ccc(Oc3ccc(NC(=O)Nc4cc(C(F)(F)F)ccc4F)cc3)cc2[nH]1.Cl` [GW654607], for which the “%Inh” value in the assay on RIOK1 worked out at 2%; with RIOK2 it was 0%; with RIOK3, 21%; in the assay on RIPK1, 74%; with RIPK2, 81%; with RIPK4, 18%. For the same compound, the “%Inh” value in the assay with RIPK5 is recorded as 0%; in the assay with ROCK1, 43%; in the assay with ROCK2 it was 16%; in the assay on ROS1, 6%; in [1], 15%; in assay [2] it was 0%. Further, the “%Inh” value is 0% in assay [3]; 0% in assay [4]; 0% in assay [5]; 13% in [6]; 0% in [7]; 35% in assay [8]. For the same compound, the “%Inh” value in assay [9] was determined as 12%; in assay [10], 0%.
In the case of `CCn1c(-c2nonc2N)nc2c(-c3ccccc3)ncc(OCCCN)c21.O=C(O)C(F)(F)F.O=C(O)C(F)(F)F` [GSK260205], the “%Inh” value in the assay on RIOK1 is listed as 7%; in the assay with RIOK2, 15%; with RIOK3 it was 0%; in the assay with RIPK1 it was 0%; with RIPK2, 30%; in the assay on RIPK4 it was 10%. Besides, the “%Inh” value in the assay on RIPK5 was 0%; with ROCK1, 91.7%; in the assay with ROCK2, 98.4%; with ROS1, 0%; in assay [1] it was 0%; in [2], 0%. Besides, the “%Inh” value in assay [3] was 31%; in assay [4], 8%; in assay [5], 19%; in [6], 50%; in assay [7], 80%; in assay [8], 0%. Besides, the “%Inh” value in [9] worked out at 99.7%; in assay [10] it was 1%.
As to `COc1cc(Nc2nccc(N3CCC(NS(=O)(=O)c4ccc(NC(C)=O)cc4)CC3)n2)cc(OC)c1OC` [GSK1379825], the “%Inh” value is 76% with RIOK1; 66% with RIOK2; 59% with RIOK3; 81% in the assay on RIPK1; 80% in the assay on RIPK2; 48% in the assay on RIPK4. The “%Inh” value in the assay on RIPK5 stood at 0%; in the assay on ROCK1, 28%; in the assay with ROCK2 it was 26%; in the assay with ROS1 it was 48%; in assay [1], 0%; in assay [2], 0%. Moreover, the “%Inh” value is on record as 27% in [3]; 0% in assay [4]; 0% in assay [5]; 0% in assay [6]; 5% in [7]; 24% in assay [8]. Besides, the “%Inh” value turned out to be 11% in [9] and 2% in [10].
With `Cc1nn2c(=O)cc(N3CCO[C@H](C)C3)nc2n1Cc1cccc(Cl)c1Cl` [GSK2373693], the “%Inh” value came out at 39% in the assay with RIOK1; 39% in the assay with RIOK2; 5% in the assay on RIOK3; 2% in the assay with RIPK1; 61% with RIPK2; 19% with RIPK4. Moreover, the “%Inh” value is given as 0% in the assay on RIPK5; 73% in the assay on ROCK1; 5% in the assay with ROCK2; 0% in the assay on ROS1; 18% in assay [1]; 39% in [2]. The “%Inh” value in assay [3] amounted to 19%; in assay [4], 24%; in assay [5], 0%; in assay [6] it was 4%; in assay [7] it was 10%; in assay [8], 5%. In addition, the “%Inh” value in [9] worked out at 26%; in [10] it was 4%.
Regarding `CC(C)c1nc(-c2ccc(F)c(NS(=O)(=O)c3c(F)cccc3F)c2)c(-c2ccnc(Nc3ccc(N4CCOCC4)nc3)n2)s1` [GSK1804250], the “%Inh” value with RIOK1 is recorded as 30%; in the assay on RIOK2, 13%; with RIOK3, 84%; with RIPK1, 0%; with RIPK2 it was 97.6%; in the assay on RIPK4 it was 0%. Also, the “%Inh” value in the assay on RIPK5 is 19%; with ROCK1, 12%; in the assay with ROCK2 it was 2%; with ROS1, 17%; in [1], 6%; in assay [2] it was 0%. The “%Inh” value in assay [3] was found to be 15%; in assay [4] it was 3%; in [5], 25%; in [6] it was 9%; in [7] it was 22%; in [8], 27%. Further, the “%Inh” value is given as 24% in [9] and 6% in assay [10].
Regarding `Cn1cc(-c2ccc3c(c2)CCN3C(=O)Cc2cc(F)cc(F)c2F)c2c(N)ncnc21` [GSK2634140], the “%Inh” value worked out at 39% in the assay on RIOK1; 15% with RIOK2; 13% in the assay on RIOK3; 99.7% with RIPK1; 0% in the assay with RIPK2; 0% in the assay on RIPK4. Moreover, the “%Inh” value in the assay on RIPK5 was 54%; in the assay on ROCK1 it was 36%; in the assay with ROCK2, 30%; in the assay with ROS1, 34%; in assay [1], 19%; in assay [2] it was 0%. Moreover, the “%Inh” value is 20% in assay [3]; 0% in assay [4]; 21% in assay [5]; 0% in assay [6]; 12% in assay [7]; 0% in assay [8]. The “%Inh” value was 12% in assay [9] and 0% in [10].
For `O=C(Nc1n[nH]c2nc(-c3ccccc3)ccc12)C1CC1` [SB-708999], the “%Inh” value in the assay with RIOK1 is reported as 35%; in the assay with RIOK2, 1%; in the assay with RIOK3, 37%; in the assay on RIPK1 it was 63%; in the assay on RIPK2, 0%; in the assay with RIPK4, 2%. The “%Inh” value in the assay with RIPK5 came out at 0%; in the assay on ROCK1, 21%; in the assay with ROCK2, 12%; in the assay on ROS1, 0%; in assay [1] it was 5%; in [2], 0%. In addition, the “%Inh” value turned out to be 13% in assay [3]; 4% in assay [4]; 0% in [5]; 0% in assay [6]; 0% in [7]; 32% in assay [8]. Also, the “%Inh” value worked out at 4% in assay [9] and 0% in assay [10].
As for `CN(c1ccc2c(c1)nc(NCc1ccccc1)n2C)c1ccnc(Nc2ccc(CS(C)(=O)=O)cc2)n1.Cl` [GW811603], the “%Inh” value with RIOK1 stood at 50%; in the assay with RIOK2, 0%; with RIOK3, 44%; with RIPK1, 100%; in the assay on RIPK2, 0%; in the assay on RIPK4, 49%. The “%Inh” value in the assay on RIPK5 is reported as 24%; in the assay with ROCK1 it was 20%; with ROCK2, 47%; in the assay on ROS1, 57%; in assay [1], 7%; in assay [2] it was 0%. In addition, the “%Inh” value in [3] was found to be 0%; in assay [4] it was 0%; in assay [5] it was 2%; in assay [6], 0%; in assay [7], 0%; in assay [8] it was 24%. The “%Inh” value is 0% in [9] and 23% in assay [10].
On to `Cn1cc(-c2cnc(N)c3c(-c4ccc5c(c4)CCN5C(=O)Cc4ccccc4)csc23)cn1` [GSK2593074], for which the “%Inh” value with RIOK1 is 33%; in the assay with RIOK2 it was 0%; in the assay on RIOK3, 6%; in the assay on RIPK1, 100%; in the assay on RIPK2 it was 96.1%; with RIPK4, 100%. For the same compound, the “%Inh” value in the assay on RIPK5 is reported as 55%; with ROCK1, 0%; in the assay on ROCK2 it was 11%; with ROS1 it was 0%; in assay [1], 1%; in assay [2], 38%. Also, the “%Inh” value in assay [3] stood at 0%; in [4], 2%; in assay [5], 9%; in assay [6], 42%; in assay [7] it was 0%; in [8], 9%. The figures for the “%Inh” value in assay [9] and in assay [10] were 0% and 7%, respectively.
For the compound `Cc1cccc(Nc2nc(N[C@H]3CCCC[C@H]3N)ncc2C(N)=O)c1.Cl` [GSK986310], the “%Inh” value in the assay on RIOK1 was 48%; in the assay with RIOK2, 42%; in the assay on RIOK3, 42%; in the assay on RIPK1 it was 7%; with RIPK2, 2%; in the assay on RIPK4, 68%. The “%Inh” value with RIPK5 was 17%; with ROCK1, 85%; in the assay on ROCK2, 82%; in the assay on ROS1, 62%; in [1], 32%; in [2] it was 0%. The “%Inh” value in [3] stood at 22%; in [4], 0%; in assay [5] it was 46%; in assay [6], 20%; in [7], 53%; in assay [8], 28%. Also, the “%Inh” value in assay [9] is given as 23%; in [10], 12%.
Turning to `CC(C)(C)c1ccc(C(=O)Nc2cn3cc(-n4ccnc4)ccc3n2)cc1`, the “%Inh” value stood at 0% with RIOK1; 6% in the assay on RIOK2; 0% with RIOK3; 2% in the assay with RIPK1; 24% in the assay on RIPK2; 0% in the assay with RIPK4. The “%Inh” value in the assay with RIPK5 came to 34%; with ROCK1, 0%; in the assay on ROCK2, 0%; in the assay with ROS1, 0%; in [1] it was 0%; in assay [2] it was 22%. For the same compound, the “%Inh” value turned out to be 10% in [3]; 31% in assay [4]; 0% in assay [5]; 0% in assay [6]; 25% in [7]; 0% in [8]. The “%Inh” value in assay [9] and in [10] was 0% each time.
Consider `O=C(Nc1n[nH]c2nc(-c3ccccc3O)ccc12)C1CC1` [SB-711880], for which the “%Inh” value is listed as 43% in the assay on RIOK1; 0% in the assay with RIOK2; 33% in the assay on RIOK3; 70% in the assay with RIPK1; 0% in the assay on RIPK2; 40% in the assay on RIPK4. The “%Inh” value with RIPK5 amounted to 0%; in the assay with ROCK1, 0%; with ROCK2, 0%; in the assay on ROS1, 0%; in assay [1] it was 0%; in [2] it was 7%. Besides, the “%Inh” value in assay [3] was determined as 0%; in [4], 0%; in assay [5], 4%; in [6] it was 0%; in [7], 54%; in assay [8], 0%. In addition, the “%Inh” value stood at 11% in assay [9] and 31% in [10].
Consider `c1ccc(Oc2ccc(Nc3ccnc4cc(-c5ccc(CN6CCCCC6)o5)ccc34)cc2)nc1` [GW567143], for which the “%Inh” value in the assay with RIOK1 was found to be 3%; with RIOK2 it was 13%; in the assay on RIOK3, 0%; in the assay on RIPK1, 0%; in the assay on RIPK2 it was 96.3%; with RIPK4, 0%. Further, the “%Inh” value in the assay on RIPK5 worked out at 0%; with ROCK1, 19%; with ROCK2, 0%; in the assay on ROS1, 0%; in assay [1] it was 13%; in [2] it was 0%. For the same compound, the “%Inh” value is recorded as 0% in [3]; 0% in assay [4]; 22% in assay [5]; 0% in assay [6]; 0% in assay [7]; 20% in assay [8]. Moreover, the “%Inh” value in [9] turned out to be 3%; in assay [10], 0%.
Take `CN(c1ccc(NC(=O)N2CCN(CCCN3CCOCC3)CC2)cc1)c1ccnc(Nc2ccc(CS(C)(=O)=O)cc2)n1.Cl` [GW830899]: the “%Inh” value in the assay on RIOK1 amounted to 80%; with RIOK2, 0%; with RIOK3, 82%; in the assay with RIPK1, 4%; in the assay on RIPK2 it was 17%; in the assay on RIPK4 it was 100%. Besides, the “%Inh” value with RIPK5 came out at 0%; with ROCK1, 0%; in the assay on ROCK2 it was 0%; with ROS1, 5%; in assay [1] it was 31%; in [2], 0%. For the same compound, the “%Inh” value in assay [3] was 0%; in assay [4], 0%; in assay [5], 2%; in assay [6], 1%; in assay [7], 0%; in assay [8], 1%. For the same compound, the “%Inh” value in assay [9] and in assay [10] was 0% each time.
